The test system of this test is HL-60(TB) leukemia. The experiment in a line: NCI-60 one-dose screen, 48 h (100 = growth as untreated, 0 = no growth, -100 = all killed). As to conditions: 10 µM unless noted.

Structures are written as SMILES. This is part of a sample that, as a whole, favours compounds with a hit. Of some 83,000 tested, about 20% had one in any assay.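 Note: values are percent growth. 100 is the growth of untreated cells, values between 100 and 0 indicate rising inhibition; between -100 and 0 indicates cell death.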 Values without a mark were called inactive. Calls of active or inactive are those of the source. How the source made its calls: active means growth percent below 10; inactive means the rest.

With `COc1ccc(C2=NOC(CC(=O)N(CCO)CCO)C2)cc1OC1CCCC1` (stereo not drawn), the growth was 110%. The figure for `COC(=O)[C@@H]1CCCN1C(=O)[C@H]1CCCN1C(=O)[C@@H](Cc1c[nH]c2ccccc12)NC(=S)Nc1cc(C(F)(F)F)cc(C(F)(F)F)c1` is 12.2%; for `COC(=O)c1oc2c(C(=O)/C=C/c3ccc(OC)cc3)c(OCCCN3CCCCC3)ccc2c1C` it is -54.7% (active). In the case of `CCc1nc2cc(F)c(/C=C/C(=O)NO)cc2c(=O)n1CCc1ccccc1`, the growth was 0.13% (active).

For the compound `CNC(=O)c1cnc(C)nc1-c1cc(C(C)(C)C)c(O)c(C(C)(C)C)c1`, the growth is 91.1%. The same measure for `O=CCCCOCc1ccccc1`: 100%. The figure for `Cn1cc(-c2csc(-c3c[nH]c4ncccc34)n2)c2cc(Br)cnc21` is 87.6%; for `COc1ccc(-n2nc(C)c3c(Nc4ccc(NC(=O)Nc5c(Cl)cccc5Cl)cc4)ncnc32)cc1` it is 97.8%. Consider `NS(=O)(=O)Oc1cccc(-c2nc3sccn3c2-c2ccccc2)c1`, for which the growth is 0.181% (active). Take `O=C(Nc1cccc(-n2ccc3c(NC(=O)c4ccccc4)nccc32)c1)c1cc(N2CCOCC2)cc(C(F)(F)F)c1`: the growth was -13.1% (active).

As for `CCCCNC(=O)c1cc([N+](=O)[O-])cc(C2CCCCC2)c1O`, the growth was 19.8%. As to `COc1ccc(-n2ncc3c4nc(OC)c(S(=O)(=O)c5ccccc5)cc4ccc32)cc1`, the growth is 107%.

On to `CCOC(=O)Nc1ccc2nc(-c3cscn3)[nH]c2c1`, for which the growth was 18.7%. The figure for `CC1Cc2c(ncnc2-n2cnc3ccccc32)N(C)c2ccccc21` (stereo not drawn) is 15.9%. Consider `C=C1CC2(OC1=O)C(=O)N(CCCCCCCCCCCCN1C(=O)C3(CC(=C)C(=O)O3)c3ccccc31)c1ccccc12` (stereo not drawn), for which the growth is 45.5%. The same measure for `Cc1cc(N)c(S(=O)(=O)O)c(N)c1`: 98.9%; for `CC(=O)C(C(C)=O)c1nc2sc3cc(Cl)ccc3n2c(=N)c1C#N`: 112%; for `COC(=O)C1(NC(=O)CNC(=O)OCc2ccccc2)CCCC1`: 90.4%. The figure for `N#Cc1cnc2cc(OC[C@@H](O)CO)c(NC(=O)CC3CSSC3)cc2c1Nc1ccc(OCc2cccc(F)c2)c(Cl)c1` is -56.4% (active). The same measure for `CCCCC#Cc1c(I)n(C)c(=O)[nH]c1=O`: -10.8% (active). Take `N#C/C(=C\c1ccc(-c2ccc(Cl)cc2)o1)c1ccc(Cl)cc1`: the growth was 96.1%. Take `CC(C)c1ccc(C(=O)OC(=O)c2ccc(C(C)C)cc2)cc1`: the growth is 51.3%. The same measure for `Cn1cc(CC2CC(=O)N(c3ccccc3)C2=O)sc1=NC(=O)c1ccccc1` (stereo not drawn): 114%; for `COc1ccc(Oc2ccc(/C=C/C(=O)c3cc4ccccc4oc3=O)cc2)cc1`: 31.1%; for `O=c1nc(NO)[nH]c(=O)n1Cc1ccc(F)cc1`: 103%. The same measure for `Cc1nn(-c2ccc([N+](=O)[O-])cc2)c2ncnc(NCCc3ccccc3)c12`: 65.9%; for `O=c1c2c(=NCCN3CCCC3)cc3c(=O)n(CCCN4CCOCC4)c(=O)c4ccc(c(O)n1CCCN1CCOCC1)c2c4-3`: -34.7% (active). Take `COc1ccncc1S(=O)(=O)NC(=O)Nc1ccc(Cl)c(Cl)c1`: the growth was 84.8%. Take `COC(=O)c1nc(-c2ccccc2)oc1S(=O)(=O)Cc1ccccc1`: the growth was 16.8%.

As for `Clc1ccc2c(NCCNc3nc(Cl)nc4ccccc34)ccnc2c1`, the growth was -67% (active).

As to `C/C(=N/NC(=S)Nc1ccccc1)c1nc2ccc(Cl)cc2[nH]1`, the growth is -11.7% (active). The figure for `C=C1CCC2C(C)(CO)C(O)CCC2(C)C1C/C=C1/C(=O)OCC1Oc1ccccc1C` (stereo not drawn) is 57.4%. As for `N#Cc1c(-c2cccc(Cl)c2)cc(-c2cccnc2)[nH]c1=O`, the growth was 66.9%. The same measure for `O=C(c1ccccc1)C1OC1C(=O)c1ccccc1` (stereo not drawn): 22.8%; for `O=C(CCCCCNC(=O)c1cc(=O)c(O)co1)Nc1ccccc1`: 106%; for `COc1cccc(Nc2ncnc3cc(NC(=O)CCl)ccc23)c1`: -49.7% (active). The figure for `CCOC(=O)C1=C(C)N=C2SC=C(c3ccccc3)N2[C@H]1c1cn[nH]c1-c1ccc(Cl)cc1` is 1.71% (active); for `CCCCCCCCCCCCCCCCC(=O)O.CCCCCCCCCCCCCCCCCC(=O)O.CCCCCCCCCCCCCCCCCC(=O)O.CCCCCCCCCCCCCCCCCC(=O)O.CCCCCCCCCCCCCCCCCC(=O)O.CO[CH-]OC12COC1CC(O)C1(C)C(O)C(OC(C)O)C3=C(C)C(OC(=O)C(O)C([NH-])c4ccccc4)CC(O)(C(OC(=O)c4ccccc4)C21)C3(C)C.[Cu+].[Zn].[Zn].[Zn].[Zn].[Zn]` (stereo not drawn) it is -3.29% (active).
